# Most compounds without a hit are left out; they make up all but 19% or so of the library.
# DT40 TDP1 CPT – DT40-hTDP1 cell growth loss with CPT; chicken DT40 Tdp1-/-;hTDP1 cells + 20 nM CPT, ATP luminescence, 48 h; Potency, µM (doses to about 46.2 µM), for inactives: top-dose activity change, negative = growth inhibition, hits mostly inhibitors; actives 12% (n = 420,000); note: potency is the fitted concentration of half-maximal effect; nearly all actives have a fitted effect of over 55% in size
#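 Chicken DT40 Tdp1-/- cells stably complemented with human TDP1 were seeded at 400 cells/well in medium containing 20 nM camptothecin, exposed to pin-transferred compounds, and grown at 37 °C for at least 48 hr. Viability was read as ATP luminescence.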
# ELG1 DNA repair – inhibitors of ELG1-dependent DNA repair in HEK293T cells; actives 2.3% (n = 330,000); AID 504467; Potency, µM (top dose mostly 46.1 µM), without a hit: at the highest dose activity change, negative = inhibition, actives largely listed as inhibitors; HEK293T ELG1-luciferase reporter, luminescence, 16 h; DNA damage induced by 5-fluorouridine; note: potency is the fitted concentration of half-maximal effect; nearly all actives have a fitted effect of over 55% in size
#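 In this reporter screen, reduction of luminescence relative to DMSO vehicle indicated activity. Compounds and 5-fluorouridine were added together to 2,000 cells per well, incubated for 16 hr at 37 °C, then developed with ONE-Glo.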
# HT1080 IDH1KD tx – toxicity to HT-1080 IDH1 knockdown cells (counter line). actives 2% (n = 360,000). HT-1080 IDH1 knockdown viability, ATP luminescence, 48 h. Potency, µM (top dose mostly 46.1 µM), for inactives: top-dose activity, negative = toxicity, actives largely listed as cytotoxic;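 note: potency is the fitted concentration of half-maximal effect; 0% = DMSO wells and -100% = cell-free medium wells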
#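 After a 2 h attachment period, IDH1KD HT-1080 cells took pin-transferred compound for 48 h at 37 °C; ATP-based luminescence after 10 min room-temperature reagent incubation reported viability.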
# IL1B secr inh – blocks inflammasome-driven IL-1 beta release | actives 4.7% (n = 360,000) | THP-1 LPS/ATP IL-1B secretion, AlphaLISA, 16 h; active compounds read low | activity change, % at 57.5 µM; in the data active = activity change below about -50%; inconclusive = mostly about -30% to -49%
#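 Secreted IL-1B measured by AlphaLISA bead assay after 16 h compound exposure of THP-1 cells; compounds (final up to 57.5 uM) added 1 h before LPS (250 ng/mL) and ATP (1.25 mM) stimulation; lower signal means less secretion.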
# HT1080-NT tox – kills 2HG-producing HT-1080-NT fibrosarcoma cells; HT-1080-NT fibrosarcoma viability, CellTiter-Glo ATP luminescence, 48 h; Potency, µM (top dose mostly 46.1 µM), for inactives: top-dose activity, negative = less viability, most hits filed as cytotoxic; actives 1.6% (n = 360,000);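 note: NT is the 2HG producing partner of a matched IDH1 knockdown line; potency is the fitted concentration of half-maximal effect; 0% = DMSO-treated cells and -100% = media-only wells without cells; nearly all actives have a fitted effect of over 55% in size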
#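 Luminescent CellTiter-Glo readout after 48 hours of compound exposure at 37 degrees C defined viability of HT-1080-NT cells. Activity was normalized to DMSO wells and cell-free media wells; concentration-response curves were fitted and assigned curve classes.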
# TDP1 cell noCPT – qHTS for Inhibitors of human tyrosyl-DNA phosphodiesterase 1 (TDP1): qHTS in cells in absence of CPT; DT40 Tdp1-/- hTDP1 cells, no CPT, ATP luminescence, 48 h; Potency, µM (highest dose often 46.2 µM), without a hit: top-dose activity change, negative = growth inhibition, actives largely listed as inhibitors; actives 15% (n = 420,000); note: potency is the fitted concentration of half-maximal effect; nearly all actives have a fitted effect of over 55% in size
#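 Readout: luminescence from CellTiter-Glo after 30 min in the dark at RT. Cells: DT40 Tdp1-/- with stable hTDP1, 400/well. Exposure: compounds alone, ≥48 hr, 37 °C.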
# The depositor's hits bear a star; ? = inconclusive; / = no result given. Unless noted, calls come from the whole dose curve; as a rule, active = well fitted curve in the direction sought with a large enough effect; inconclusive = small, poorly fitted or top-dose-only effect, or another doubt; inactive = no such curve, though single readings can be large; an effect the other way counts as inactive or inconclusive. Unless noted, % is set by controls: 0 for no effect and ±100 for the full control effect.
SMILES,DT40 TDP1 CPT,ELG1 DNA repair,HT1080 IDH1KD tx,IL1B secr inh,HT1080-NT tox,TDP1 cell noCPT
CCOC(=O)N1CCN(C(=O)C[C@@H]2C[C@@]3(C(=O)OC)CC(C)(C)CC=C3N(Cc3ccc4c(c3)OCO4)C2=O)CC1,12µM*,/,-20%,-2,-10%,18µM*
CCOc1ccccc1NC(=O)CSc1nc(=O)n(Cc2ccccn2)c2c1CCC2,-4%,-5%,20%,-11,13%,-23%
Cc1c(C)n(C)c2ccc(C(=O)NCCCN3CCCCC3C)cc12 (stereo unspecified),-19%,-5%,-16%,?,-5%,16%
CN(C)c1ccc(-c2cncnc2-n2ccnc2)cc1,?,/,/,/,/,-23%
Cc1ccc(CCNC(=O)CN(c2cc(C)cc(C)c2)S(=O)(=O)c2c(C)noc2C)cc1,-22%,29%,0%,-1,-4%,?
CC(C)c1ccc(N(C(=O)CNC(=O)c2ccco2)C(C(=O)NC2CCCC2)c2ccncc2)cc1 (stereo unspecified),2%,-1%,-1%,-12,-4%,-9%
Cc1c(CCNC(=O)c2c(F)cccc2F)sc2nc(-c3ccc(F)cc3)nn12,-30%,/,/,/,/,?
Cc1ccc(CCNC(=O)c2c3c(nc4ccccc24)C(=O)N(C2CCCCC2)C3)cc1,21µM*,/,/,/,/,10µM*
CSc1ncc(Cl)c(C(=O)N(C)c2ccccc2)n1,-15%,/,/,/,/,?
CN(C)CCC(=O)c1ccc(Cl)cc1,2.6µM*,12%,10%,-5,-3%,4.6µM*
O=C(O)c1cc(-c2ccc(/C=N/N3C(=O)C4C5C=CC(C6CC56)C4C3=O)o2)ccc1Cl (stereo unspecified),13%,?,6%,31,6%,3%
O=C(CCC1CCCN(C(=O)c2cc(F)ccc2F)C1)N1CCN(c2ccccn2)CC1 (stereo unspecified),?,/,-12%,0,0%,?
CC1CCN(C(=O)CCC(=O)N2CC(C)Oc3ccccc32)CC1 (stereo unspecified),0%,15%,11%,12,-1%,-23%
N#C/C(=C\c1ccc(-c2ccc(F)cc2F)o1)c1nc2ccccc2[nH]1,23µM*,/,/,/,/,13µM*
CCN(C(=O)CN1C(=O)NC2(CCCc3ccccc32)C1=O)c1ccc(F)cc1 (stereo unspecified),?,-1%,8%,4,-4%,16µM*
COc1ccc(Cc2n[nH]c(=S)n2NC(=O)Nc2ccc(Cl)c(Cl)c2)cc1,10µM*,12%,-10%,-23,0%,7.3µM*
COCCCN(C(=S)Nc1c(C)cc(C)cc1C)C(C)c1ccccn1 (stereo unspecified),?,-8%,11%,1,21%,21µM*
N/C(Cc1ccc([N+](=O)[O-])cc1)=N\OC(=O)c1cccc(Br)c1,15µM*,14%,7%,-5,0%,?
N#C/C(=C\c1ccc(-c2ccccc2C(=O)O)o1)c1nc2ccccc2[nH]1,?,?,12%,?,22%,15µM*
O=C1NCC(c2ccccc2)C1C(=O)N/N=C/c1ccc(Cl)s1 (stereo unspecified),6%,-14%,0%,-18,-3%,7%
CN(C(=O)CSc1nc2c(c(=O)[nH]1)CCCC2)c1ccccc1,9.2µM*,/,/,/,/,-28%
COC(=O)c1ccc2nc(-c3cccc(Br)c3)c(CC3CCCCC3)n2c1,?,/,-1%,60,8%,?
COCCNC(=O)C1(C)CCCN(C(=O)c2ccccc2OC)C1 (stereo unspecified),-4%,/,11%,15,28%,2%
O=C1c2c(-c3ccc(Br)cc3)noc2CCN1Cc1cn(Cc2ccccc2)nn1,?,/,?,-8,?,18µM*
O=C(N=C1SC2CS(=O)(=O)CC2N1c1ccc(Br)cc1)C1CCCO1 (stereo unspecified),-6%,2%,19%,0,10%,39%

# Bioassay records as filed in PubChem.
